Test results taken from PubChem BioAssay (NCI).
The panel holds about 79,000 compounds, 15% with a hit somewhere; the sample as a whole holds those more often. Active and inactive are the calls of the source. Cut-off read from the data, not from the text of the source: active = growth inhibition above about 70%; inactive = the rest.

Legend:
[1] = NCI Yeast Anticancer Drug Screen. Data for the rad52 strain (AID 147);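 note: 0% = growth of vehicle-treated control cultures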; conditions: S. cerevisiae rad52 mutant growth inhibition, hits give high values
Procedure, shortened: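 Yeast strain carrying a DNA damage repair alteration was exposed to test compounds. Growth inhibition was measured relative to vehicle-treated controls.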

[2] = NCI Yeast Anticancer Drug Screen. Data for the wt1 strain (AID 149);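 note: 0% = growth of vehicle-treated wt1 cultures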; conditions: S. cerevisiae wt1 strain (SPY 50644) growth inhibition, hits give high values
Procedure, shortened: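 Using yeast strain wt1, compound-induced growth inhibition was determined against vehicle-treated cultures.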

[3] = NCI Yeast Anticancer Drug Screen. Data for the rad50EPP+ strain (AID 151);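 note: 0% = growth of vehicle-treated control cultures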; conditions: S. cerevisiae rad50 mutant strain, hits give high values
Procedure, shortened: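 Yeast strain carrying rad50 alteration (rad50EPP+) exposed to compounds; growth inhibition measured relative to vehicle-treated controls.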

[4] = NCI Yeast Anticancer Drug Screen. Data for the mgt1 strain (AID 153); conditions: S. cerevisiae mgt1 mutant growth inhibition, hits give high values
Procedure, shortened: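 Yeast mgt1 strain (DNA repair/cell-cycle alteration panel) exposed to compounds; growth inhibition measured relative to vehicle-treated controls.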

[5] = NCI Yeast Anticancer Drug Screen. Data for the rad50 strain (AID 155);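 note: 0% = growth of vehicle-only cultures of the same strain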; conditions: S. cerevisiae rad50 strain growth inhibition, hits give high values
Procedure, shortened: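 Relative growth inhibition (compound vs vehicle) was measured in yeast with a defined repair-gene alteration.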

[6] = NCI Yeast Anticancer Drug Screen. Data for the mec2-1 strain (AID 157); conditions: S. cerevisiae mec2-1 strain, hits give high values
Procedure, shortened: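 mec2-1 yeast strain, carrying an alteration in DNA damage repair or cell cycle control, was exposed to compounds; growth inhibition was measured relative to vehicle-treated controls.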

[7] = NCI Yeast Anticancer Drug Screen. Data for the rad14 strain (AID 159);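 note: 0% = growth of vehicle-treated control cultures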; conditions: S. cerevisiae rad14 strain growth inhibition, hits give high values
Procedure, shortened: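 Screen for anticancer potential: a yeast strain altered in DNA damage repair is grown with compound, and reduced growth is quantified against vehicle controls.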

[8] = NCI Yeast Anticancer Drug Screen. Data for the sgs1 mgt1 strain (AID 161);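 note: 0% = growth of cultures given vehicle only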; conditions: S. cerevisiae sgs1 mgt1 strain, hits give high values
Procedure, shortened: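 This yeast growth screen uses a strain with defined DNA-repair lesions; compound-treated growth is compared with vehicle-treated growth.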

[9] = NCI Yeast Anticancer Drug Screen. Data for the CLN2oe strain (AID 163);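 note: 0% = growth of vehicle-only control cultures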; conditions: S. cerevisiae CLN2oe strain, hits give high values
Procedure, shortened: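 Yeast cells carrying a defined cell-cycle control alteration were exposed to test compounds. Growth inhibition was scored against vehicle-treated control cultures.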

[10] = NCI Yeast Anticancer Drug Screen. Data for the cln2 rad14 strain (AID 165);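 note: 0% = growth equal to vehicle treated cultures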; conditions: S. cerevisiae cln2 rad14 strain, hits give high values
Procedure, shortened: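 Yeast carrying cln2 and rad14 alterations (cell cycle control and DNA damage repair) were exposed to compounds. Growth inhibition was measured against vehicle-treated controls.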

[11] = NCI Yeast Anticancer Drug Screen. Data for the bub3 strain (AID 167); conditions: S. cerevisiae bub3 mutant strain, hits give high values
Procedure, shortened: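 Screening used yeast with an engineered genetic alteration affecting cell cycle control. Compound-exposed cultures were compared with vehicle cultures, and reduced growth was taken as inhibition.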

[12] = NCI Yeast Anticancer Drug Screen. Data for the wt2 strain (AID 169);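 note: 0% = growth of vehicle-treated yeast cultures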; conditions: S. cerevisiae wt2 strain growth inhibition, hits give high values
Procedure, shortened: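 Yeast cells were exposed to test compounds, and growth inhibition was measured relative to vehicle-treated controls.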

[13] = NCI Yeast Anticancer Drug Screen. Data for the mlh1 strain (AID 171);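 note: 0% = growth of vehicle-treated control cultures of the same strain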; conditions: S. cerevisiae mlh1 strain growth inhibition, hits give high values
Procedure, shortened: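 Yeast carrying a defined genetic alteration in DNA damage repair or cell cycle control were exposed to test compounds. Growth inhibition was measured relative to vehicle-treated controls.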

[14] = NCI Yeast Anticancer Drug Screen. Data for the mlh1 rad18 strain (AID 175); conditions: S. cerevisiae mlh1 rad18 strain growth inhibition, hits give high values
Procedure, shortened: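 Growth inhibition of the yeast strain was measured after compound exposure and expressed relative to vehicle-treated controls. The strain carries defined defects in DNA damage repair.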

[15] = NCI Yeast Anticancer Drug Screen. Data for the rad18 strain (AID 177); conditions: S. cerevisiae rad18 mutant growth inhibition, hits give high values
Procedure, shortened: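 Yeast carrying a defined DNA damage repair alteration were exposed to compounds. Growth inhibition was expressed relative to vehicle-treated controls.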

[16] = NCI Yeast Anticancer Drug Screen. Data for the sgs1 strain (AID 173);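 note: 0% = growth of vehicle-only control cultures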; conditions: S. cerevisiae sgs1 mutant, hits give high values
Procedure, shortened: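 Yeast mutant strains carrying defined defects in DNA damage repair or cell cycle control were exposed to test compounds. Growth inhibition was scored against vehicle-treated controls.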

[17] = at 5.0 µM (retest, dose inferred, filed as 0.5)
[18] = at 50.0 µM (retest, dose inferred, filed as 5.0)

Measured: growth inhibition

Nc1nc(N)c2cc(Sc3ccc4ccccc4c3)ccc2n1
active: [1]; at 11.0 µM 92% | [1]; at 33.0 µM 96% | [1]; at 100.0 µM 92% | [2]; at 33.0 µM 86% | [2]; at 100.0 µM 89% | [4]; at 11.0 µM 74% | [4]; at 33.0 µM 93% | [4]; at 100.0 µM 94% | [5]; at 11.0 µM 90% | [5]; at 33.0 µM 95% | [5]; [18] 98% | [5]; at 50.0 µM 88.1% | [5]; at 100.0 µM 92% | [6]; [17] 79% | [6]; at 11.0 µM 94% | [6]; at 33.0 µM 95% | [6]; [18] 99% | [6]; at 50.0 µM 91.3% | [6]; at 100.0 µM 95% | [7]; at 33.0 µM 96% | [7]; at 100.0 µM 94% | [8]; [18] 97% | [8]; at 50.0 µM 89% | [9]; at 33.0 µM 85% | [9]; at 100.0 µM 89% | [10]; [18] 85% | [10]; at 50.0 µM 86.7% | [11]; at 11.0 µM 74% | [11]; at 33.0 µM 94% | [11]; [18] 97% | [11]; at 50.0 µM 85.8% | [11]; at 100.0 µM 93% | [12]; at 33.0 µM 87% | [12]; at 100.0 µM 92% | [13]; at 11.0 µM 79% | [13]; at 33.0 µM 95% | [13]; at 100.0 µM 93% | [14]; [18] 96% | [14]; at 50.0 µM 83.8% | [15]; at 11.0 µM 78% | [15]; at 33.0 µM 93% | [15]; at 100.0 µM 93%
inactive: [1]; at 1.2 µM 28% | [1]; at 3.7 µM 69% | [2]; at 1.2 µM 1% | [2]; at 3.7 µM 10% | [2]; at 11.0 µM 44% | [3]; at 1.2 µM 17% | [3]; at 3.7 µM 31% | [3]; at 11.0 µM 31% | [3]; at 33.0 µM 65% | [3]; at 100.0 µM 63% | [4]; at 1.2 µM -23% | [4]; at 3.7 µM 12% | [5]; at 1.2 µM -8% | [5]; at 3.7 µM 43% | [5]; [17] 55% | [6]; at 1.2 µM -13% | [6]; at 3.7 µM 61% | [7]; at 1.2 µM -13% | [7]; at 3.7 µM -2% | [7]; at 11.0 µM 69% | [8]; [17] 62% | [9]; at 1.2 µM 2% | [9]; at 3.7 µM 9% | [9]; at 11.0 µM 50% | [10]; [17] 10% | [11]; at 1.2 µM -21% | [11]; at 3.7 µM -4% | [11]; [17] 30% | [12]; at 1.2 µM -18% | [12]; at 3.7 µM 25% | [12]; at 11.0 µM 69% | [13]; at 1.2 µM -11% | [13]; at 3.7 µM 22% | [14]; [17] 60% | [15]; at 1.2 µM -6% | [15]; at 3.7 µM 27%

CCN(CC)CCNC(=O)c1nn(-c2ccc(Cl)cc2)c2c1CCc1cc(OC)ccc1-2
inactive: [1]; at 1.2 µM -16% | [1]; at 3.7 µM 13% | [1]; at 11.0 µM 26% | [1]; at 33.0 µM 40% | [2]; at 1.2 µM 10% | [2]; at 3.7 µM 22% | [2]; at 11.0 µM 25% | [2]; at 33.0 µM 24% | [2]; at 100.0 µM 58% | [3]; at 1.2 µM 18% | [3]; at 3.7 µM 32% | [3]; at 11.0 µM 43% | [3]; at 33.0 µM 44% | [3]; at 100.0 µM 56% | [4]; at 1.2 µM 12% | [4]; at 3.7 µM 10% | [4]; at 11.0 µM 8% | [4]; at 33.0 µM 12% | [5]; at 1.2 µM 6% | [5]; at 3.7 µM 5% | [5]; [17] 1% | [5]; at 11.0 µM 17% | [5]; at 33.0 µM 59% | [5]; at 50.0 µM 59.2% | [6]; at 1.2 µM -10% | [6]; at 3.7 µM -2% | [6]; [17] -16% | [6]; at 11.0 µM 4% | [6]; at 33.0 µM 0% | [6]; [18] 54% | [6]; at 50.0 µM 66.4% | [7]; at 1.2 µM -1% | [7]; at 3.7 µM 2% | [7]; at 11.0 µM 10% | [7]; at 33.0 µM 24% | [8]; [17] 15% | [8]; at 50.0 µM 67.5% | [9]; at 1.2 µM -12% | [9]; at 3.7 µM 11% | [9]; at 11.0 µM 6% | [9]; at 33.0 µM 5% | [10]; [17] 2% | [10]; [18] 39% | [10]; at 50.0 µM 28.8% | [11]; at 1.2 µM 9% | [11]; at 3.7 µM 9% | [11]; [17] 8% | [11]; at 11.0 µM 10% | [11]; at 33.0 µM 13% | [11]; at 50.0 µM 58.7% | [12]; at 1.2 µM -11% | [12]; at 3.7 µM -1% | [12]; at 11.0 µM -8% | [12]; at 33.0 µM 8% | [13]; at 1.2 µM 13% | [13]; at 3.7 µM 17% | [13]; at 11.0 µM 10% | [13]; at 33.0 µM 0% | [16]; at 1.2 µM 3% | [16]; at 3.7 µM 2% | [16]; at 11.0 µM 8% | [16]; at 33.0 µM 14% | [14]; [17] -1% | [15]; at 1.2 µM -4% | [15]; at 3.7 µM 4% | [15]; at 11.0 µM 1% | [15]; at 33.0 µM 18%
active: [1]; at 100.0 µM 94% | [4]; at 100.0 µM 81% | [5]; [18] 80% | [5]; at 100.0 µM 95% | [6]; at 100.0 µM 73% | [7]; at 100.0 µM 92% | [8]; [18] 80% | [9]; at 100.0 µM 80% | [11]; [18] 77% | [11]; at 100.0 µM 83% | [12]; at 100.0 µM 96% | [13]; at 100.0 µM 87% | [16]; at 100.0 µM 90% | [14]; [18] 81% | [15]; at 100.0 µM 95%
